Laboratory results: PubChem BioAssay (NCI)
“And” between values parts separate entries of the source, which are not always exact repeats. Identical values can stand only once. This is part of a sample that, as a whole, favours compounds with a hit. Of some 83,000 tested, about 20% had one in any assay.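 Assay: single dose, 48 h. Readout: percent growth (0 = no net growth; negative = cell death). Active: <10.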 The source made the active and inactive calls.

Columns and labels:
Experiment in all cases: NCI-60 one-dose screen, 48 h (100 = growth as untreated, 0 = no growth, -100 = all killed)
Details in all cases: 10 µM unless noted
SR leukemia = test system: SR leukemia
RPMI-8226 leukemia = test system: RPMI-8226 leukemia
OVCAR-8 ovarian = test system: OVCAR-8 ovarian
OVCAR-5 ovarian = test system: OVCAR-5 ovarian
OVCAR-4 ovarian = test system: OVCAR-4 ovarian
IGROV1 ovarian = test system: IGROV1 ovarian
OVCAR-3 ovarian = test system: OVCAR-3 ovarian
HS 578T breast = test system: HS 578T breast
NCI/ADR-RES ovarian = test system: NCI/ADR-RES ovarian
BT-549 breast = test system: BT-549 breast
MDA-MB-435 melanoma = test system: MDA-MB-435 melanoma
SW-620 colon = test system: SW-620 colon
MCF7 breast = test system: MCF7 breast
HCT-116 colon = test system: HCT-116 colon
HCC-2998 colon = test system: HCC-2998 colon
KM12 colon = test system: KM12 colon
SK-OV-3 ovarian = test system: SK-OV-3 ovarian
T-47D breast = test system: T-47D breast

Measured: growth

CCOC(=O)C(N)Cc1cc(I)c(O)c(I)c1 (stereo unspecified)
inactive: SR leukemia 89.3% and 104% | RPMI-8226 leukemia 96.4% and 107% | OVCAR-8 ovarian 110% and 104% | OVCAR-5 ovarian 109% and 107% | OVCAR-4 ovarian 108% and 107% | IGROV1 ovarian 115% and 104% | OVCAR-3 ovarian 113% and 102% | HS 578T breast 107% | NCI/ADR-RES ovarian 98.8% and 101% | BT-549 breast 109% and 98.5% | MDA-MB-435 melanoma 105% and 114% | SW-620 colon 104% | MCF7 breast 107% and 103% | HCT-116 colon 110% and 95.3% | HCC-2998 colon 104% and 96.6% | KM12 colon 107%

COc1ccc(C(=O)C(O)c2ccc(OC)cc2)cc1 (stereo unspecified)
inactive: SR leukemia 102% and 94% | RPMI-8226 leukemia 112% and 106% | OVCAR-8 ovarian 99.8% and 101% | OVCAR-5 ovarian 111% and 109% | OVCAR-4 ovarian 103% and 102% | SK-OV-3 ovarian 106% and 101% | OVCAR-3 ovarian 112% and 107% | HS 578T breast 112% and 102% | NCI/ADR-RES ovarian 102% | MDA-MB-435 melanoma 117% and 111% | SW-620 colon 105% and 107% | MCF7 breast 96.7% and 98.1% | HCT-116 colon 102% and 93% | HCC-2998 colon 111% and 108% | KM12 colon 110% and 99.8%

COc1cc([C@@H]2c3cc4c(cc3[C@H](O)[C@H]3COC(=O)[C@@H]23)OCO4)cc(OC)c1OC
28.4% (inactive) and -3.9% (active): KM12 colon
active: SR leukemia 6.02% and -8.59% | IGROV1 ovarian -2.37% and -41.6% | HS 578T breast -47.7% | NCI/ADR-RES ovarian 5.58% and -30.9% | MDA-MB-435 melanoma -23.1% and -44.3% | HCC-2998 colon -10.3% and -60.9%
29% (inactive) and -49.9% (active): OVCAR-3 ovarian
18.4% (inactive) and 5.61% (active): MCF7 breast
25.8% (inactive) and -19.7% (active): RPMI-8226 leukemia
10.5% (inactive) and -40.7% (active): HCT-116 colon
inactive: OVCAR-8 ovarian 11.5% and 18.9% | OVCAR-5 ovarian 24.3% and 30.4% | OVCAR-4 ovarian 34.2% and 35.6% | BT-549 breast 22.3%
16.7% (inactive) and 4.24% (active): SW-620 colon

Nc1ccccc1SC1CC(=O)N(c2ccc(I)cc2)C1=O (stereo unspecified)
inactive: SR leukemia 68.6% | RPMI-8226 leukemia 85.1% | OVCAR-8 ovarian 87.8% | OVCAR-5 ovarian 90.3% | OVCAR-4 ovarian 93.8% | IGROV1 ovarian 85.2% | OVCAR-3 ovarian 87.1% | HS 578T breast 88.6% | NCI/ADR-RES ovarian 91.6% | T-47D breast 82.3% | BT-549 breast 91.6% | MDA-MB-435 melanoma 91.8% | SW-620 colon 93.3% | MCF7 breast 86.5% | HCT-116 colon 95.3% | HCC-2998 colon 103% | KM12 colon 79.1%

CCN(CC)C(=S)SCCO
inactive: SR leukemia 92.5% | RPMI-8226 leukemia 99.5% | OVCAR-8 ovarian 103% | OVCAR-5 ovarian 110% | OVCAR-4 ovarian 113% | SK-OV-3 ovarian 111% | OVCAR-3 ovarian 106% | HS 578T breast 103% | NCI/ADR-RES ovarian 102% | BT-549 breast 144% | MDA-MB-435 melanoma 111% | SW-620 colon 106% | MCF7 breast 104% | HCC-2998 colon 94.1% | KM12 colon 105%

Cc1ccc([N+](=O)[O-])cc1Br
inactive: SR leukemia 83% | RPMI-8226 leukemia 108% | OVCAR-8 ovarian 91.1% | OVCAR-5 ovarian 89.9% | OVCAR-4 ovarian 105% | OVCAR-3 ovarian 107% | HS 578T breast 94.8% | NCI/ADR-RES ovarian 108% | BT-549 breast 110% | MDA-MB-435 melanoma 85.6% | SW-620 colon 91.8% | MCF7 breast 97.6% | HCT-116 colon 90.8% | HCC-2998 colon 117% | KM12 colon 103%

COc1ccccc1OCC(O)CO (stereo unspecified)
inactive: SR leukemia 116% and 124% | RPMI-8226 leukemia 76.7% | OVCAR-8 ovarian 115% and 104% | OVCAR-5 ovarian 103% | OVCAR-4 ovarian 110% and 101% | IGROV1 ovarian 123% and 114% | OVCAR-3 ovarian 107% and 125% | HS 578T breast 61.7% and 107% | NCI/ADR-RES ovarian 100% and 107% | T-47D breast 91.4% and 105% | BT-549 breast 107% | MDA-MB-435 melanoma 76.7% and 96.1% | SW-620 colon 101% and 109% | MCF7 breast 94.1% and 105% | HCT-116 colon 106% and 102% | HCC-2998 colon 95% and 86.1% | KM12 colon 98% and 108%
